This test deals with pT7_6His-AlfaTag-HOXD13 (human, UniProt P35453 263-343). Description: PADIT-seq. The conditions noted are these: dsDNA, one strand shown.
pT7_6His-AlfaTag-HOXD13, sequence (P35453 263-343): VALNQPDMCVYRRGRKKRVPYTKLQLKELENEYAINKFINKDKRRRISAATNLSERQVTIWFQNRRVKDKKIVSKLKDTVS
“CTCGAGGATATCAAGATCTGGCCTCGGCATTTTACAAGGAACCTCTAGCTAGCCGACTCACTATAGGGATAATCGCCCTGAGCAAAGACC” returned a binding signal of 3.41 ± 0.0871 log2FC. The figure for “CTCGAGGATATCAAGATCTGGCCTCGGCTATATAAAAGGAACCTCTAGCTAGCCGACTCACTATAGGGATAATCGCCCTGAGCAAAGACC” is 2.63 ± 0.0902 log2FC; for “CTCGAGGATATCAAGATCTGGCCTCGGCACTGTAAAAGGAACCTCTAGCTAGCCGACTCACTATAGGGATAATCGCCCTGAGCAAAGACC” it is 1.95 ± 0.0803 log2FC; for “CTCGAGGATATCAAGATCTGGCCTCGGCGTTTTATGGGGAACCTCTAGCTAGCCGACTCACTATAGGGATAATCGCCCTGAGCAAAGACC” it is 3.21 ± 0.0773 log2FC. The figure for “CTCGAGGATATCAAGATCTGGCCTCGGCAATTGGGCGGGAACCTCTAGCTAGCCGACTCACTATAGGGATAATCGCCCTGAGCAAAGACC” is -0.563 ± 0.097 log2FC; for “CTCGAGGATATCAAGATCTGGCCTCGGCGTTTTACTAGGAACCTCTAGCTAGCCGACTCACTATAGGGATAATCGCCCTGAGCAAAGACC” it is 2.96 ± 0.0769 log2FC. Then “CTCGAGGATATCAAGATCTGGCCTCGGCTTTTTACGTGGAACCTCTAGCTAGCCGACTCACTATAGGGATAATCGCCCTGAGCAAAGACC”, with 2.42 ± 0.0834 log2FC. Sequence “CTCGAGGATATCAAGATCTGGCCTCGGCGTTTTACGAGGAACCTCTAGCTAGCCGACTCACTATAGGGATAATCGCCCTGAGCAAAGACC” gave a binding signal of 3.47 ± 0.133 log2FC. Then “CTCGAGGATATCAAGATCTGGCCTCGGCCTCGTAAAAGGAACCTCTAGCTAGCCGACTCACTATAGGGATAATCGCCCTGAGCAAAGACC”, with 3.09 ± 0.0876 log2FC. With “CTCGAGGATATCAAGATCTGGCCTCGGCAAGTTAAAAGGAACCTCTAGCTAGCCGACTCACTATAGGGATAATCGCCCTGAGCAAAGACC”, the binding signal was determined as 1.07 ± 0.0825 log2FC. Then “CTCGAGGATATCAAGATCTGGCCTCGGCCTGCTAAAAGGAACCTCTAGCTAGCCGACTCACTATAGGGATAATCGCCCTGAGCAAAGACC”, with 0.179 ± 0.113 log2FC; and “CTCGAGGATATCAAGATCTGGCCTCGGCAATGTAAAAGGAACCTCTAGCTAGCCGACTCACTATAGGGATAATCGCCCTGAGCAAAGACC”, with 0.947 ± 0.0815 log2FC; and “CTCGAGGATATCAAGATCTGGCCTCGGCATTTTAGGCGGAACCTCTAGCTAGCCGACTCACTATAGGGATAATCGCCCTGAGCAAAGACC”, with -0.396 ± 0.116 log2FC. Then “CTCGAGGATATCAAGATCTGGCCTCGGCGTTTTATTAGGAACCTCTAGCTAGCCGACTCACTATAGGGATAATCGCCCTGAGCAAAGACC”, with 3.19 ± 0.0762 log2FC; and “CTCGAGGATATCAAGATCTGGCCTCGGCGCGTGGCGAGGAACCTCTAGCTAGCCGACTCACTATAGGGATAATCGCCCTGAGCAAAGACC”, with -0.862 ± 0.192 log2FC. The figure for “CTCGAGGATATCAAGATCTGGCCTCGGCACCCTAAAAGGAACCTCTAGCTAGCCGACTCACTATAGGGATAATCGCCCTGAGCAAAGACC” is 0.642 ± 0.0968 log2FC; for “CTCGAGGATATCAAGATCTGGCCTCGGCCATCTAAAAGGAACCTCTAGCTAGCCGACTCACTATAGGGATAATCGCCCTGAGCAAAGACC” it is -0.085 ± 0.105 log2FC. For the sequence “CTCGAGGATATCAAGATCTGGCCTCGGCATTTTATGGGGAACCTCTAGCTAGCCGACTCACTATAGGGATAATCGCCCTGAGCAAAGACC”, the binding signal stood at 3.25 ± 0.0762 log2FC. Then “CTCGAGGATATCAAGATCTGGCCTCGGCGCGTTAAAAGGAACCTCTAGCTAGCCGACTCACTATAGGGATAATCGCCCTGAGCAAAGACC”, with 1.22 ± 0.079 log2FC. The figure for “CTCGAGGATATCAAGATCTGGCCTCGGCGCGCTAAAAGGAACCTCTAGCTAGCCGACTCACTATAGGGATAATCGCCCTGAGCAAAGACC” is -0.366 ± 0.0916 log2FC. As for “CTCGAGGATATCAAGATCTGGCCTCGGCATAATAAAAGGAACCTCTAGCTAGCCGACTCACTATAGGGATAATCGCCCTGAGCAAAGACC”, the binding signal was found to be 2.68 ± 0.0776 log2FC. The figure for “CTCGAGGATATCAAGATCTGGCCTCGGCCGCCCATTCGGAACCTCTAGCTAGCCGACTCACTATAGGGATAATCGCCCTGAGCAAAGACC” is -0.894 ± 0.121 log2FC.

“CTCGAGGATATCAAGATCTGGCCTCGGCTCGTTAAAAGGAACCTCTAGCTAGCCGACTCACTATAGGGATAATCGCCCTGAGCAAAGACC”: the binding signal came out at 3.05 ± 0.0768 log2FC.

Sequence “CTCGAGGATATCAAGATCTGGCCTCGGCGTTTTAAATGGAACCTCTAGCTAGCCGACTCACTATAGGGATAATCGCCCTGAGCAAAGACC” gave a binding signal of 1.63 ± 0.0846 log2FC. The figure for “CTCGAGGATATCAAGATCTGGCCTCGGCATTTTACATGGAACCTCTAGCTAGCCGACTCACTATAGGGATAATCGCCCTGAGCAAAGACC” is 2.14 ± 0.0807 log2FC; for “CTCGAGGATATCAAGATCTGGCCTCGGCTTTTTATTCGGAACCTCTAGCTAGCCGACTCACTATAGGGATAATCGCCCTGAGCAAAGACC” it is 1.86 ± 0.0775 log2FC.
